Source: PubChem (National Center for Advancing Translational Sciences (NCATS))
Vif-A3F inh: qHTS for Inhibitors of Vif-A3F Interactions: qHTS. HeLa A3F-eYFP + Vif (tagged APOBEC3F with the HIV-1 protein that degrades it), YFP fluorescence increase. Potency, µM (top dose mostly 46.1 µM), for inactives: at the top dose activity, negative = active. hit rate 0.2% among 390,000; also: % of control where 0% means no effect; nearly all actives have a fitted effect of over 65% in size
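HeLa cells stably expressing A3F-eYFP plus Vif, plated and incubated overnight at 37 deg C, then exposed to compounds overnight at 37 deg C. Blocked degradation read as raised yellow fluorescence (Ex 488/Em 500-530).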
TrxR1 inh: qHTS Assay for Inhibitors of Mammalian Selenoprotein Thioredoxin Reductase 1 (TrxR1): qHTS; Potency, µM (doses to about 114 µM), for the others: top-dose activity change, negative = inhibition, actives largely listed as inhibitors; recombinant rTrxR1, NADPH fluorescence consumption, selenite substrate; AID 588453, 2011; hit rate 1% among 390,000; Thioredoxin reductase 1, cytoplasmic (Rattus norvegicus), O89049; also: % is scaled to controls: 0 for no effect and ±100 for the full control effect; nearly all actives have a fitted effect of over 65% in size
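Rat TrxR1 (90 nM in the dispensed reagent) was pre-reduced with 400 uM NADPH for 5 min at room temperature, then incubated with compound for 15 min. After 400 uM selenite was added, NADPH fluorescence (Ex 340/Em 450 nm) was followed for 8 min.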
Vif-APOBEC3G blk: qHTS for Inhibitors of Vif-A3G Interactions: qHTS; HeLa A3G-eYFP + Vif (tagged APOBEC3G with the HIV-1 protein that degrades it), YFP fluorescence, overnight; Potency, µM (highest dose often 46.1 µM), inactives show at the top dose activity, negative = active, hits mostly inhibitors; hit rate 0.076% among 410,000; DNA dC->dU-editing enzyme APOBEC-3G (Homo sapiens), Q9HC16; AID 602310, 2012; also: % is scaled to controls: 0 for no effect and ±100 for the full control effect; nearly all actives have a fitted effect of over 60% in size
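Read-out is eYFP fluorescence (Ex 488/Em 500-530) from Vif-expressing HeLa A3G-eYFP cells; more signal means A3G escaped Vif-mediated degradation. Cells plated overnight, compound pinned in, incubated overnight at 37 deg C.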
VDR inhibitor: Inhibitors of the vitamin D receptor (VDR): qHTS; Vitamin D3 receptor (Homo sapiens), P11473; VDR-SRC2-3 peptide fluorescence polarization, 2 h; Potency, µM, without a hit: max response, negative = inhibition, actives largely listed as inhibitors; hit rate 0.93% among 400,000; AID 504847, 2011; also: % is scaled to controls: 0 for no effect and ±100 for the full control effect
Target sequence (P11473 whole entry, looked up): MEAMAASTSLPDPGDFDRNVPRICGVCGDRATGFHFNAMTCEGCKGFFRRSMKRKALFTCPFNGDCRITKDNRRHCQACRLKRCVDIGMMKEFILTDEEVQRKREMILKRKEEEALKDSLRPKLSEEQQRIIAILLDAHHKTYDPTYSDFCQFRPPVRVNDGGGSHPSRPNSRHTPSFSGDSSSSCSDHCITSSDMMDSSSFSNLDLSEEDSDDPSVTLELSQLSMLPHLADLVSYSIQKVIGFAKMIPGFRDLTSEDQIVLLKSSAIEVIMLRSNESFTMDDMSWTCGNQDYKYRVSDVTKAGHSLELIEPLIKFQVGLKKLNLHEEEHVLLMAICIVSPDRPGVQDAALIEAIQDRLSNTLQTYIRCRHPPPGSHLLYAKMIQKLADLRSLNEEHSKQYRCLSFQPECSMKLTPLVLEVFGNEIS
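The screen uses fluorescence polarization to detect compounds that interfere with recruitment of the SRC2-3 coactivator peptide to VDR; plates are read after 2 h at room temperature.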
TrxR1 substrate: qHTS Assay for Substrates of Mammalian Selenoprotein Thioredoxin Reductase 1 (TrxR1): qHTS | Potency, µM (doses to about 114 µM), inactives show at the highest dose activity change, negative = substrate turnover | AID 588456, 2011 | hit rate 0.01% among 390,000 | purified TrxR1 substrate turnover, NADPH consumption readout | Thioredoxin reductase 1, cytoplasmic (Rattus norvegicus), O89049; also: % is scaled to controls: 0 for no effect and ±100 for the full control effect; nearly all actives have a fitted effect of over 50% in size
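Rat TrxR1, dispensed at 90 nM, was prereduced with 400 uM NADPH (final) for 5 min at ~22 deg C, then incubated with compound 15 min before 400 uM selenite. A first-read NADPH fluorescence drop versus no-compound background flagged substrates.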
* = called active by the depositor; [ ] = another dose, or the depositor's remark. Hits are enriched below; roughly 1.8% of the tested compounds scored in any of these assays. Calls follow the shape of the dose curve; as a rule, active = well fitted curve in the direction sought with a large enough effect; inconclusive = small, poorly fitted or top-dose-only effect, or another doubt; inactive = no such curve, though single readings can be large; an effect the other way counts as inactive or inconclusive. Potency is read from the fitted curve at half-maximal effect.

For O=C(/C=C/Sc1ccccc1)c1ccccc1 the results were Vif-A3F inh -2%, TrxR1 inh 11µM*, Vif-APOBEC3G blk inconclusive, VDR inhibitor -86% and TrxR1 substrate 8%.
Screening C#CCSc1nc(-c2cccs2)ccc1C#N returned Vif-A3F inh 2.8µM*, TrxR1 inh 11%[57.1 µM], Vif-APOBEC3G blk -24%, VDR inhibitor 0% and TrxR1 substrate 21%[57.1 µM].
`O=C(NCc1ccccc1Cl)c1ccc2c(c1)N(Cc1ccccc1)C(=O)c1ccccc1S2` gave Vif-A3F inh 3%, TrxR1 inh 30%[57.1 µM], Vif-APOBEC3G blk -3%, VDR inhibitor 7% and TrxR1 substrate 6%[57.1 µM].
Screening COc1cc2c(cc1OC)C1N(CC2)C(=O)CCC12C(=O)CCCC2=O (centres undefined) returned VDR inhibitor 71µM*.
Screening COc1ccccc1C(=O)NCc1nc2cccnc2n1Cc1ccc(F)cc1 returned Vif-A3F inh 0%, TrxR1 inh 1%[57.1 µM], Vif-APOBEC3G blk -3%, VDR inhibitor -3% and TrxR1 substrate -7%[57.1 µM].
For O=C1c2ccccc2C(Nc2ccc(F)c(Cl)c2)N1Cc1ccco1 (centres undefined) the results were Vif-A3F inh -2%, TrxR1 inh inconclusive, Vif-APOBEC3G blk -13%, VDR inhibitor 89µM* and TrxR1 substrate -4%[57.1 µM].
Screening COc1ccc(-c2nc(S(=O)(=O)c3ccccc3)c(N3CCOCC3)o2)cc1 returned Vif-A3F inh 3%, TrxR1 inh 40µM*, Vif-APOBEC3G blk -1%, VDR inhibitor -18% and TrxR1 substrate -3%.
COc1ccc(C2CC(=O)N3CN(c4ccccc4F)CSC3=C2C#N)cc1OC (centres undefined) was read as Vif-A3F inh 1%, TrxR1 inh inconclusive, Vif-APOBEC3G blk 2%, VDR inhibitor 32µM* and TrxR1 substrate 2%[57.1 µM].
For CCNC(=O)c1c(NC(=O)c2nc(SC)ncc2Cl)sc2c1CCCC2 the results were TrxR1 inh 4%, Vif-APOBEC3G blk 2% and TrxR1 substrate 1%.
For Cc1ccc(Sc2c([N+](=O)[O-])ncn2C)cc1 the results were Vif-A3F inh 2%, TrxR1 inh inconclusive, Vif-APOBEC3G blk -17%, VDR inhibitor 6% and TrxR1 substrate 1%.
For CN(C)c1ccc(/C=C/c2c([N+](=O)[O-])c(=O)n(C)c(=O)n2C)cc1 the results were Vif-A3F inh -2%, TrxR1 inh -6%, Vif-APOBEC3G blk 1%, VDR inhibitor -4% and TrxR1 substrate -6%.
`O=C(/C=C/c1ccccc1)c1ccc(O[C@H]2OC(CO)C(O)C(O)C2O)cc1O` (some centres undefined) gave VDR inhibitor 16µM*.
For O=C(/C=C/c1ccco1)Nc1nc(-c2ccccn2)cs1 the results were Vif-A3F inh 0%, TrxR1 inh 14µM*, Vif-APOBEC3G blk -8%, VDR inhibitor inconclusive and TrxR1 substrate 9%[0.0914 µM].
COc1cccc(N=Cc2c(O)n(-c3cccc(C)n3)c(=O)c3ccccc23)c1 was read as Vif-A3F inh 3%, TrxR1 inh 22%, Vif-APOBEC3G blk 0%, VDR inhibitor -20% and TrxR1 substrate 2%.
For C(=C\c1ccnc2ccccc12)/c1ccnc2ccccc12 the results were TrxR1 inh -9%, Vif-APOBEC3G blk -3% and TrxR1 substrate 45%.
